PubChem BioAssay AID1159580 (chemical genetic matrix, 2015)
Several values for one entry are separate records, joined by “and”; a condition that tells them apart may be missing. Identical values can stand only once. Hit rate of the full screen: of about 5,500 compounds, about 2,000 (36%) were called active. Not shown: some 18% with an inconclusive outcome. No stated cut-off is given here; in the data, active means normalized growth mostly below about 0.91 (no sharp cut-off); inconclusive means no clear call, values can overlap the other calls; inactive means mostly above about 0.92. The list shows a part of the results. A structure can be active in one record and inactive in another.

Test: chemical genetic growth profiling, strain panel (AID 1159580);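 further: tested at 20 µM; growth read once vehicle control cultures reached saturation at 30 °C; 1 = growth at the plate median or of vehicle wells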
Conditions: S. cerevisiae deletion strains, growth OD

With `CN1CCN(CCCN2c3ccccc3Sc3ccc(Cl)cc32)CC1` the normalized growth (locus YAL013W, strain DEP1, stronger effect = lower value) was 0.216 (active) and 1.03 (inactive), the normalized growth (locus YAL021C, strain ccr4, stronger effect = lower value) was 0.706 (active) and the normalized growth (locus YAL026C, strain drs2, stronger effect = lower value) was 0.0669 (active). For the same compound, the normalized growth (locus YAL030W, strain snc1, stronger effect = lower value) was 0.922 (active), the normalized growth (locus YAL040C, strain CLN3, stronger effect = lower value) was 0.97 (inactive) and the normalized growth (locus YBL061C, strain skt5, stronger effect = lower value) was 0.888 (active). The normalized growth (locus YBR009C, strain hhf1, stronger effect = lower value) was 0.8 (active), the normalized growth (locus YBR021W, strain FUR4, stronger effect = lower value) was 0.413 (active) and the normalized growth (locus YBR023C, strain chs3, stronger effect = lower value) was 0.868 (active). For the same compound, the normalized growth (locus YBR171W, strain sec66, stronger effect = lower value) was 0.987 (inactive), the normalized growth (locus YBR229C, strain ROT2, stronger effect = lower value) was 1 (inactive) and the normalized growth (locus YBR231C, strain swc5, stronger effect = lower value) was 0.663 (active). The normalized growth (locus YCL011C, strain gbp2, stronger effect = lower value) was 0.772 (active), the normalized growth (locus YCL016C, strain dcc1, stronger effect = lower value) was 0.938 (inactive) and the normalized growth (locus YCL029C, strain bik1, stronger effect = lower value) was 1.03 (inactive). The normalized growth (locus YCL061C, strain MRC1 (second series), stronger effect = lower value) was 0.997 (inactive), the normalized growth (locus YCL069W, strain vba3, stronger effect = lower value) was 0.966 (inactive) and the normalized growth (locus YCR088W, strain abp1, stronger effect = lower value) was 0.831 (active). For the same compound, the normalized growth (locus YDL005C, strain med2, stronger effect = lower value) was 1 (inactive), the normalized growth (locus YDL035C, strain GPR1, stronger effect = lower value) was 0.214 (active) and the normalized growth (locus YDL040C, strain nat1, stronger effect = lower value) was 0.964 (inactive). For the same compound, the normalized growth (locus YDL074C, strain BRE1, stronger effect = lower value) was 0.296 (active), the normalized growth (locus YDL101C, strain DUN1, stronger effect = lower value) was 0.965 (inactive) and the normalized growth (locus YDL134C, strain PPH21, stronger effect = lower value) was 0.982 (inactive). For the same compound, the normalized growth (locus YDL185W, strain tfp1, stronger effect = lower value) was 0.964 (inactive), the normalized growth (locus YDL192W, strain arf1, stronger effect = lower value) was 0.0937 (active) and the normalized growth (locus YDR001C, strain nth1, stronger effect = lower value) was 0.993 (inactive). The normalized growth (locus YDR069C, strain doa4, stronger effect = lower value) was 0.804 (active), the normalized growth (locus YDR101C, strain arx1, stronger effect = lower value) was 0.929 (inactive) and the normalized growth (locus YDR137W, strain rgp1, stronger effect = lower value) was 1.26 [resistant] (active). The normalized growth (locus YDR150W, strain NUM1, stronger effect = lower value) was 0.563 (active), the normalized growth (locus YDR159W, strain sac3, stronger effect = lower value) was 0.974 (inactive) and the normalized growth (locus YDR162C, strain NBP2, stronger effect = lower value) was 0.0524 (active). The normalized growth (locus YDR195W, strain ref2) was 1.15 [resistant] (active), the normalized growth (locus YDR297W, strain sur2, stronger effect = lower value) was 0.968 (inactive) and the normalized growth (locus YDR318W, strain mcm21, stronger effect = lower value) was 0.91 (active). For the same compound, the normalized growth (locus YDR334W, strain swr1, stronger effect = lower value) was 0.94 (inactive), the normalized growth (locus YDR335W, strain msn5, stronger effect = lower value) was 0.96 (inactive) and the normalized growth (locus YDR363W, strain ESC2, stronger effect = lower value) was 0.891 (inactive). The normalized growth (locus YDR388W, stronger effect = lower value) was 0.805 (active), the normalized growth (locus YDR392W, strain spt3, stronger effect = lower value) was 0.954 (inactive) and the normalized growth (locus YDR502C, strain sam2, stronger effect = lower value) was 0.39 (active). The normalized growth (locus YEL003W, strain gim4, stronger effect = lower value) was 0.832 (active), the normalized growth (locus YEL037C, strain rad23, stronger effect = lower value) was 0.963 (inactive) and the normalized growth (locus YEL061C, strain CIN8 (second series), stronger effect = lower value) was 0.986 (inactive). For the same compound, the normalized growth (locus YEL061C, strain CIN8, stronger effect = lower value) was 0.664 (active), the normalized growth (locus YER002W, strain NOP16, stronger effect = lower value) was 1 (inactive) and the normalized growth (locus YER015W, strain faa2, stronger effect = lower value) was 0.556 (active). For the same compound, the normalized growth (locus YER016W, strain bim1, stronger effect = lower value) was 0.972 (inactive), the normalized growth (locus YER110C, stronger effect = lower value) was 1.02 (inactive) and the normalized growth (locus YER111C, strain swi4, stronger effect = lower value) was 0.993 (inactive). The normalized growth (locus YER155C, strain BEM2 (second series), stronger effect = lower value) was 0.861 (active), the normalized growth (locus YER155C, strain BEM2, stronger effect = lower value) was 1.04 (inactive) and the normalized growth (locus YER167W, strain BCK2, stronger effect = lower value) was 0.858 (active). For the same compound, the normalized growth (locus YFR010W, strain ubp6, stronger effect = lower value) was 0.734 (active), the normalized growth (locus YGL078C, strain dbp3, stronger effect = lower value) was 0.966 (inactive) and the normalized growth (locus YGL086W, strain mad1, stronger effect = lower value) was 0.61 (active). The normalized growth (locus YGL167C, strain pmr1, stronger effect = lower value) was 0.947 (inactive), the normalized growth (locus YGL173C, strain kem1, stronger effect = lower value) was 0.874 (active) and the normalized growth (locus YGL227W, strain vid30, stronger effect = lower value) was 0.997 (inactive). For the same compound, the normalized growth (locus YGL240W, strain doc1, stronger effect = lower value) was 1.01 (inactive), the normalized growth (locus YGL248W, strain PDE1, stronger effect = lower value) was 0.99 (inactive) and the normalized growth (locus YGL253W, strain hxk2, stronger effect = lower value) was 0.927 (inactive). For the same compound, the normalized growth (locus YGR078C, strain PAC10, stronger effect = lower value) was 0.594 (active), the normalized growth (locus YGR135W, strain pre9, stronger effect = lower value) was 0.544 (active) and the normalized growth (locus YGR229C, strain SMI1, stronger effect = lower value) was 0.065 (active) and 1.02 (inactive). For the same compound, the normalized growth (locus YGR252W, strain gcn5, stronger effect = lower value) was 0.309 (active), the normalized growth (locus YHR013C, strain ard1, stronger effect = lower value) was 0.872 (inactive) and the normalized growth (locus YHR027C, strain rpn1, stronger effect = lower value) was 0.594 (active). The normalized growth (locus YHR030C, strain SLT2, stronger effect = lower value) was 0.465 (active) and 1.02 (inactive), the normalized growth (locus YHR079C, strain IRE1 (second series), stronger effect = lower value) was 0.969 (inactive) and the normalized growth (locus YHR079C, strain IRE1, stronger effect = lower value) was 1 (inactive). The normalized growth (locus YHR094C, strain hxt1, stronger effect = lower value) was 1 (inactive), the normalized growth (locus YHR129C, strain ARP1, stronger effect = lower value) was 0.932 (inactive) and the normalized growth (locus YHR142W, strain chs7, stronger effect = lower value) was 0.854 (active). The normalized growth (locus YHR200W, strain rpn10, stronger effect = lower value) was 0.869 (active), the normalized growth (locus YIL066C, strain RNR3, stronger effect = lower value) was 0.793 (active) and the normalized growth (locus YIL073C, strain SPO22, stronger effect = lower value) was 0.854 (inactive). The normalized growth (locus YIL125W, strain kgd1, stronger effect = lower value) was 0.958 (inactive), the normalized growth (locus YIR030C, strain dcg1, stronger effect = lower value) was 1 (inactive) and the normalized growth (locus YJL092W, strain hpr5, stronger effect = lower value) was 0.942 (inactive). For the same compound, the normalized growth (locus YJL095W, strain BCK1 (second series), stronger effect = lower value) was 0.919 (active), the normalized growth (locus YJL095W, strain BCK1, stronger effect = lower value) was 0.494 (active) and 1.04 (inactive) and the normalized growth (locus YJL115W, strain asf1, stronger effect = lower value) was 0.99 (inactive). The normalized growth (locus YJL129C, strain trk1, stronger effect = lower value) was 0.83 (active), the normalized growth (locus YJL134W, strain LCB3, stronger effect = lower value) was 0.991 (inactive) and the normalized growth (locus YJL154C, strain vps35, stronger effect = lower value) was 0.982 (inactive). For the same compound, the normalized growth (locus YJL164C, strain tpk1, stronger effect = lower value) was 0.878 (active), the normalized growth (locus YJL166W, strain qcr8, stronger effect = lower value) was 0.809 (active) and the normalized growth (locus YJL168C, strain set2, stronger effect = lower value) was 1.01 (inactive). For the same compound, the normalized growth (locus YJL187C, strain SWE1 (second series), stronger effect = lower value) was 0.85 (active), the normalized growth (locus YJR043C, strain POL32, stronger effect = lower value) was 0.247 (active) and the normalized growth (locus YJR066W, strain TOR1, stronger effect = lower value) was 0.968 (inactive). The normalized growth (locus YJR075W, strain HOC1, stronger effect = lower value) was 0.131 (active).
